Here are results for 14 compounds from PubChem BioAssay (EPA / NIEHS).

The structures appear in SMILES notation. Results filed as inconclusive are left out. Active and inactive are the calls of the source. Rule for the calls: active = hit-call score of the fitted dose curve at least 0.9, where 1 is the maximum; inconclusive = response in the unintended direction; inactive = score below 0.9.

Chain of Glycogen synthase kinase-3 beta (Homo sapiens) (P49841 whole entry, looked up): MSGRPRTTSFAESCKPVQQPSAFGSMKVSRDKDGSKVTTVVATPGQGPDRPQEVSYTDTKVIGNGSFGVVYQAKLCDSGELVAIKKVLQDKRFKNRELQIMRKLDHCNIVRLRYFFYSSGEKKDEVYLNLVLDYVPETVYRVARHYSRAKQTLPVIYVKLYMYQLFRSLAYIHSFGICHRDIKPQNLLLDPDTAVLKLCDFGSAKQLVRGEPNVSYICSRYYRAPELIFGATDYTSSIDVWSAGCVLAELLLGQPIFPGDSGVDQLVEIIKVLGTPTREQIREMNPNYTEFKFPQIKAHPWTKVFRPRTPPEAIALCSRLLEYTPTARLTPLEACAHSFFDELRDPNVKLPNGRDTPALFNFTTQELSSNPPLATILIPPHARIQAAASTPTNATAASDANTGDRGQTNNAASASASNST

In this assay the target is Glycogen synthase kinase-3 beta (Homo sapiens) (UniProt P49841). As to the kind of experiment: NVS_ENZ_hGSK3b: NovaScreen (NVS) Enzymatic Assay for human Glycogen Synthase Kinase-3 beta (GSK3b) (AID 2283165). The protocol:
NVS_ENZ_hGSK3b is a biochemical, single-readout assay that uses extracted gene-proteins in a cell-free assay. Measurements were taken 1 hour after chemical dosing in a 384-well plate.NVS_ENZ_hGSK3b is one of one assay component(s) measured or calculated from the NVS_ENZ_hGSK3b assay. It is designed to make measurements of enzyme activity, a form of enzyme reporter, as detected with fluorescence intensity signals by Fluorescence and electrophoretic mobility shift technology.Data from the assay component NVS_ENZ_hGSK3b was analyzed into 1 assay endpoint. This assay endpoint, NVS_ENZ_hGSK3b, was analyzed in the positive analysis fitting direction relative to DMSO as the negative control and baseline of activity. Using a type of enzyme reporter, loss-of-signal activity can be used to understand changes in the enzymatic activity as they relate to the gene GSK3B. Furthermore, this assay endpoint can be referred to as a primary readout, because this assay has produced multiple assay endpoints where this one serves a enzymatic activity function. To generalize the intended target to other relatable targets, this assay endpoint is annotated to the kinase intended target family, where the subfamily is serine/threonine kinase.
Binding assays used specific radioligands (tritiated, iodinated) with non-radioactive competitive displacement ligands in agonist or antagonist protocols (as indicated) and various reference compounds and inhibitors to titrate specific binding to receptors and transporters. Most enzyme assays (CYPs, kinases, phosphatases, proteases, HDACs) used recombinant protein and specific substrates (fluorescence mostly, some colorimetric and radioactive) and inhibitors, followed by a biochemical separation of substrate and product. All assays for the biochemical HTS were initially run in duplicate at a single concentration (10 uM for CYP450 assays and 25 uM for all others). Assay-chemical combinations meeting a pre-defined threshold (e.g., 30% inhibition and other criteria defined below) were then run in singleton concentration-response format with maximum concentration of 20 uM for CYPs and 50 uM for all others. Each assay was run with positive and negative controls, and concurrent controls on every plate. The follow-up (secondary) screen tested active chemical-pairs in concentration series, as well as a few additional assays not tested in the primary screen, some selected negative inactives, and several cases re-run in the concentration series for confirmatory purposes.
For the compound `C[C@]12C=CC(=O)C=C1CC[C@H]1[C@@H]3C[C@@H](O)[C@](O)(C(=O)CO)[C@@]3(C)C[C@H](O)[C@@]12F`, the call was inactive. Take `c1ccc(C(O[C@@H]2CCCN(CCc3ccc4c(c3)OCO4)C2)c2ccccc2)cc1`: the call was inactive.

Regarding `O=C(O)c1ccc2c(c1)nc(C(=O)NC1CCN(C3CC3)CC1)n2Cc1cc(-c2ccc(Cl)s2)on1`, the result was inactive. Consider `O=c1[nH]cnc2c1ncn2[C@H]1CC[C@@H](CO)O1`, for which the outcome was inactive. As to `NC(=O)NN=Cc1ccc([N+](=O)[O-])o1`, the compound was classed as inactive.

`CCCCCCCC/C=C\CCCCCCCC(=O)OC[C@@H](O)[C@H]1OC[C@H](O)[C@H]1O`: the call was inactive.

As for `O=C(O)c1cccc(C[C@@H]2COc3ccc(OCc4nc5cc(F)ccc5s4)cc3[C@@H]2O)c1`, the compound was called inactive.

With `O=C(NO)C1(NS(=O)(=O)c2ccc(Oc3ccc(F)cc3)cc2)CCOCC1`, the outcome was inactive.

For the compound `OCc1ccccc1`, the compound was classed as inactive. As for `OC[C@H]1O[C@@H]2O[C@H]3[C@H](O)[C@@H](O)[C@@H](O[C@H]4[C@H](O)[C@@H](O)[C@@H](O[C@H]5[C@H](O)[C@@H](O)[C@@H](O[C@H]6[C@H](O)[C@@H](O)[C@@H](O[C@H]7[C@H](O)[C@@H](O)[C@@H](O[C@H]1[C@H](O)[C@H]2O)O[C@@H]7CO)O[C@@H]6CO)O[C@@H]5CO)O[C@@H]4CO)O[C@@H]3CO`, the result was inactive. For `CCCC(CCC)C(=O)O`, the compound was called inactive.

Consider `CCCCCCCC1CCC(=O)O1` (centres undefined), for which the outcome was inactive. The result for `OCCNCCO` reads “inactive”; that for `Cc1ncc([C@@H](CCCCCCc2ccc3c(n2)NCCC3)CC(=O)O)cn1`, “inactive”.
